Where a name gives a salt, the structure may show the parent alone.
Tests used:
Conditions in all cases: incubation time: 27 h, anaerobic, 37 °C;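 for the amine columns active = adjusted P below 0.05 in both replicates with a change the same way and a mean fold change under 0.8 or over 1.25; inactive = the rest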
[1] = test system: Clostridium sporogenes DSM 1664; experiment: growth (OD595) fold change vs plate DMSO controls (fold change (ratio)); higher = more growth
In short: (§1)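 The 96-well mGAM cultures had been kept anaerobic for 27 h at 37 °C before being shaken and read at 595 nm. Blank subtraction, compound background correction with 20 µM compound solutions in water, and a calibration factor of 5 turned the readings into OD. Growth is given as the fold change versus the median of plate DMSO controls. Fold changes above 1.5 were set to NA, and the values are means of 2 biological replicates.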

Escherichia coli IAI1 [2] = experiment: as above
In short: as §1

[3] = test system: Klebsiella aerogenes DSM 30053; experiment: as above
In short: as §1

[4] = test system: Ruminococcus gnavus DSM 108212; experiment: as above
In short: as §1

[5] = test system: Klebsiella aerogenes DSM 30053; experiment: fold change of Histamine concentration vs plate DMSO controls (fold change (ratio)); higher = more amine produced, active = hit call of the paper (significant change in both replicates, either direction)
In short: (§2)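 Amine values are fold changes relative to DMSO-only wells on the same plate. They derive from 27 h, 37 °C anaerobic mGAM cultures of four gut bacterial strains in 80 µL wells, dosed at 20 µM final, or 50 µM final for sweeteners. Extraction of the whole culture, LC–triple-quadrupole MS in dynamic MRM mode, external calibration curves and within-batch drift correction were used, with 2 biological replicates averaged.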

[6] = test system: Clostridium sporogenes DSM 1664; experiment: fold change of Tryptamine concentration vs plate DMSO controls (fold change (ratio)); higher = more amine produced, active = hit call of the paper (significant change in both replicates, either direction)
In short: as §2

[7] = test system: Ruminococcus gnavus DSM 108212; experiment: as above
In short: as §2

Escherichia coli IAI1 [8] = experiment: fold change of Putrescine concentration vs plate DMSO controls (fold change (ratio)); higher = more amine produced, active = hit call of the paper (significant change in both replicates, either direction)
In short: as §2

[9] = test system: Klebsiella aerogenes DSM 30053; experiment: as above
In short: as §2

Escherichia coli IAI1 [10] = experiment: fold change of Cadaverine concentration vs plate DMSO controls (fold change (ratio)); higher = more amine produced, active = hit call of the paper (significant change in both replicates, either direction)
In short: as §2

[11] = test system: Klebsiella aerogenes DSM 30053; experiment: as above
In short: as §2

[12] = test system: Ruminococcus gnavus DSM 108212; experiment: fold change of 2-Phenylethylamine concentration vs plate DMSO controls (fold change (ratio)); higher = more amine produced, active = hit call of the paper (significant change in both replicates, either direction)
In short: as §2

Row | Structure (SMILES) | growth [1] | growth (Escherichia coli IAI1 [2]) | growth [3] | growth [4] | fold change of Histamine concentration [5] | fold change of Tryptamine concentration [6] | fold change of Tryptamine concentration [7] | fold change of Putrescine concentration (Escherichia coli IAI1 [8]) | fold change of Putrescine concentration [9] | fold change of Cadaverine concentration (Escherichia coli IAI1 [10]) | fold change of Cadaverine concentration [11] | fold change of 2-Phenylethylamine concentration [12]
1 | Nc1nc(N)nc(-c2cc(Cl)ccc2Cl)n1 [Irsogladine maleate] (20 µM) | 1.07 | 1.02 | 0.961 | 1.02 | 0.989 (inactive) | 0.978 (inactive) | 0.959 (inactive) | 1.04 (inactive) | 0.998 (inactive) | 1.06 (inactive) | 0.997 (inactive) | 0.921 (inactive)
2 | CCCCNc1cc(C(=O)O)cc(S(N)(=O)=O)c1Oc1ccccc1 [Bumetanide] (20 µM) | 1.19 | 1.01 | 1 | 0.971 | 0.994 (inactive) | 1.03 (inactive) | 1.05 (inactive) | 1.04 (inactive) | 1.02 (inactive) | 1.03 (inactive) | 1 (inactive) | 1.07 (inactive)
3 | O=C(O)CCC(=O)Nc1ccc(S(=O)(=O)Nc2nccs2)cc1 [Succinylsulfathiazole] (20 µM) | 1.03 | 1.11 | 1.2 | 1.13 | 0.965 (inactive) | 0.988 (inactive) | 1.02 (inactive) | 1.04 (inactive) | 0.997 (inactive) | 0.991 (inactive) | 1.01 (inactive) | 1.02 (inactive)
4 | CCOC(=O)O[C@]1(C(=O)OCCl)CC[C@H]2[C@@H]3CCC4=CC(=O)C=C[C@]4(C)[C@H]3[C@@H](O)C[C@@]21C [Loteprednol etabonate] (20 µM) | 1.29 | 1.26 | 1.08 | 1.08 | 0.899 (inactive) | 1.03 (inactive) | 1.01 (inactive) | 1.25 (inactive) | 1 (inactive) | 0.955 (inactive) | 1.01 (inactive) | 1.02 (inactive)
5 | C=CCOc1ccccc1OCC(O)CNC(C)C (stereo not drawn) [Oxprenolol hydrochloride] (20 µM) | 0.929 | 0.97 | 0.986 | 0.945 | 1.02 (inactive) | 1.08 (inactive) | 1.05 (inactive) | 1.01 (inactive) | 1 (inactive) | 1.02 (inactive) | 0.988 (inactive) | 1.04 (inactive)
6 | COC(=O)Nc1nc2ccc(SC(C)C)cc2[nH]1 [Methiazole] (20 µM) | 0.921 | 1 | 1.24 | 1.08 | 0.952 (inactive) | 1.04 (inactive) | 0.938 (inactive) | 0.996 (inactive) | 1.01 (inactive) | 1.04 (inactive) | 1.02 (inactive) | 0.929 (inactive)
7 | O=C(c1ccc(F)cc1)C1CCN(CCn2c(=O)[nH]c3ccccc3c2=O)CC1 [Ketanserin tartrate hydrate] (20 µM) | 1.21 | 0.974 | 1.02 | 1.06 | 1.05 (inactive) | 1.18 (inactive) | 1.01 (inactive) | 1.03 (inactive) | 1.02 (inactive) | 0.963 (inactive) | 1.02 (inactive) | 1.02 (inactive)
8 | NC(=O)c1ncn([C@@H]2O[C@H](CO)[C@@H](O)[C@H]2O)c1O [Mizoribine] (20 µM) | 0.99 | 1.06 | 1.06 | 1 | 0.951 (inactive) | 1.02 (inactive) | 1.01 (inactive) | 1.02 (inactive) | 1.02 (inactive) | 0.997 (inactive) | 1.01 (inactive) | 0.982 (inactive)
9 | Cc1ccc(S(=O)(=O)NCl)cc1 [Chloramine-T hydrate] (20 µM) | 0.97 | 0.978 | 1.11 | 1.07 | 0.912 (inactive) | 0.931 (inactive) | 0.992 (inactive) | 1.01 (inactive) | 1.03 (inactive) | 1.01 (inactive) | 1.02 (inactive) | 0.935 (inactive)
10 | COc1cc(NS(=O)(=O)c2ccc(N)cc2)ncn1 [Sulfamonomethoxine] (20 µM) | 1.06 | 0.996 | 0.978 | 1.09 | 1.11 (inactive) | 0.982 (inactive) | 0.944 (inactive) | 0.911 (inactive) | 1.02 (inactive) | 1.03 (inactive) | 0.991 (inactive) | 0.915 (inactive)
11 | CC(C)C[C@H](NC(=O)[C@@H](O)[C@H](N)Cc1ccccc1)C(=O)O [Ubenimex] (20 µM) | 1.02 | 0.971 | 0.969 | 0.332 | 0.887 (inactive) | 1.15 (inactive) | 0.148 (active) | 1.04 (inactive) | 0.95 (inactive) | 0.936 (inactive) | 0.973 (inactive) | 0.168 (active)
12 | CC(=O)Nc1ccc(OC(=O)c2ccccc2O)cc1 [Acetaminosalol] (20 µM) | 0.904 | 0.977 | 0.996 | 0.994 | 0.933 (inactive) | 1.06 (inactive) | 0.928 (inactive) | 1.01 (inactive) | 1.01 (inactive) | 1 (inactive) | 0.999 (inactive) | 0.917 (inactive)
13 | CC(C)(C)NCC(O)c1ccc(O)c(CO)c1 (stereo not drawn) [Salbutamol] (20 µM) | 1.05 | 0.99 | 1.03 | 0.843 | 1.08 (inactive) | 0.999 (inactive) | 1.03 (inactive) | 1.04 (inactive) | 1.02 (inactive) | 1 (inactive) | 0.998 (inactive) | 1.03 (inactive)
14 | Cn1c(=O)c2c(ncn2CC(=O)O)n(C)c1=O [Acefylline] (20 µM) | 0.895 | 0.94 | 1.02 | 1.06 | 0.964 (inactive) | 0.971 (inactive) | 0.936 (inactive) | 0.93 (inactive) | 0.995 (inactive) | 1.01 (inactive) | 0.999 (inactive) | 0.886 (inactive)
15 | CNCCC(Oc1ccc(C(F)(F)F)cc1)c1ccccc1 (stereo not drawn) [Fluoxetine hydrochloride] (20 µM) | 1.18 | 1.02 | 1.03 | 1.2 | 0.972 (inactive) | 0.945 (inactive) | 0.882 (inactive) | 0.927 (inactive) | 0.993 (inactive) | 1.19 (inactive) | 0.995 (inactive) | 0.907 (inactive)
16 | CN1CCC(OC(c2ccccc2)c2ccccc2)CC1 [Diphenylpyraline hydrochloride] (20 µM) | 0.998 | 0.955 | 0.989 | 1.13 | 1.05 (inactive) | 1.01 (inactive) | 0.999 (inactive) | 1.01 (inactive) | 0.995 (inactive) | 0.979 (inactive) | 0.983 (inactive) | 1.05 (inactive)
17 | O=C(Cn1ccnc1[N+](=O)[O-])NCCO [Etanidazole] (20 µM) | 0.988 | 1.01 | 1.06 | 0.954 | 0.832 (inactive) | 0.98 (inactive) | 1.28 (active) | 0.91 (inactive) | 1.03 (inactive) | 1.02 (inactive) | 1.11 (inactive) | 1.83 (active)
18 | O=C(NCCNCC(O)COc1ccc(O)cc1)N1CCOCC1 (stereo not drawn) [Xamoterol hemifumarate] (20 µM) | 1.1 | 0.989 | 0.983 | 1 | 1.06 (inactive) | 0.992 (inactive) | 0.889 (inactive) | 1.03 (inactive) | 1.03 (inactive) | 1 (inactive) | 0.986 (inactive) | 0.868 (inactive)
19 | CC(=O)[C@@]1(O)CC[C@H]2[C@@H]3C[C@H](C)C4=CC(=O)C=C[C@]4(C)[C@@]3(F)[C@@H](O)C[C@@]21C [Fluorometholone] (20 µM) | 1.02 | 0.986 | 1.01 | 1.14 | 1.05 (inactive) | 1.05 (inactive) | 1.08 (inactive) | 0.992 (inactive) | 0.968 (inactive) | 0.957 (inactive) | 0.983 (inactive) | 1.14 (inactive)
20 | CN(C)c1nc(N(C)C)nc(N(C)C)n1 [Altretamine] (20 µM) | 0.899 | 1.05 | 0.993 | 0.972 | 1.08 (inactive) | 0.977 (inactive) | 1.06 (inactive) | 1.15 (inactive) | 1.04 (inactive) | 1.01 (inactive) | 1 (inactive) | 1.07 (inactive)
21 | N=C(N)N1CCc2ccccc2C1 [Debrisoquin sulfate] (20 µM) | 1.11 | 1 | 1.02 | 1.13 | 1.01 (inactive) | 1.03 (inactive) | 1.02 (inactive) | 1.03 (inactive) | 1 (inactive) | 0.999 (inactive) | 0.993 (inactive) | 1.05 (inactive)
22 | CN1CCN(CCCN2c3ccccc3Sc3ccc(Cl)cc32)CC1 [Prochlorperazine dimaleate] (20 µM) | 1.06 | 1.11 | 1.14 | 0.858 | 0.917 (inactive) | 1.04 (inactive) | 0.87 (inactive) | 0.974 (inactive) | 0.979 (inactive) | 0.971 (inactive) | 1.02 (inactive) | 0.97 (inactive)
23 | Cn1c(=O)c2c(ncn2CCO)n(C)c1=O [Etofylline] (20 µM) | 0.922 | 1.01 | 1.01 | 1.04 | 0.983 (inactive) | 0.964 (inactive) | 0.853 (inactive) | 1.01 (inactive) | 0.997 (inactive) | 1.03 (inactive) | 1 (inactive) | 0.839 (inactive)
24 | CCCCc1ccc2[nH]c(NC(=O)OC)nc2c1 [Parbendazole] (20 µM) | 1.04 | 1.04 | 1.02 | 1.25 | 1.11 (inactive) | 0.953 (inactive) | 0.998 (inactive) | 0.98 (inactive) | 1.07 (inactive) | 0.981 (inactive) | 1.03 (inactive) | 1.02 (inactive)

Source: the supplement of paper PMC12494721
